For 39 molecules, growth inhibition and condensed nuclei results are on record in PubChem BioAssay AID772 (SRMLSC, 2007).

Screen size: about 3,300 compounds; about 20 (0.6%) were called active.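 The calls were made as follows: active = growth inhibition above 90%, meaning viable cell count cut by more than 90% versus vehicle controls; inactive = growth inhibition below 90%.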 Many of the other results were omitted from the sample, so actives are more common in it than they were.

The assay can be described thus: HT29 colon tumor cell growth inhibition, primary screen, imaging, high content imaging, 72 h, CellTiter-Glo (AID 772).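 As to condensed nuclei: condensed means nuclear area below control median minus 1.5 SD.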 The following applies: HCS imaging cell count, at 10 µM, stronger effect = higher value; for condensed nuclei: measured here: percent cells with condensed nuclei. For orientation: In ATP-based viability assays light output follows the ATP content of the culture.

The mark [1] stands for this setting: measured here: ATP CellTiter-Glo viability.

Regarding `COc1ccc(CSc2nnc3n(C)c(=O)c4c5c(sc4n23)CCCC5)cc1`, the growth inhibition was -75.3% (inactive) and the condensed nuclei turned out to be 2.4%. Also, the growth inhibition under setting [1] was -39.3%.
Regarding `Cc1cc(C)n(CC2CC(=O)N(c3cc(Cl)cc(Cl)c3)C2=O)n1` (configuration not stated), the growth inhibition is -36.8% (inactive) and the condensed nuclei worked out at 2.19%. The growth inhibition under setting [1] is -33.9%.
Turning to `O=C1C(=O)N(CCN2CCOCC2)C(c2ccccn2)/C1=C(/O)c1ccc(F)cc1` (configuration not stated), the growth inhibition was -59.2% (inactive) and the condensed nuclei was found to be 3.57%. Also, under setting [1], the growth inhibition was -29.6%.
As to `Cc1nn2c(-c3ccc(Cl)cc3)nnc2s1`, the growth inhibition is 0.82% (inactive) and the condensed nuclei was 2%. Moreover, the growth inhibition under setting [1] was found to be -46.2%.
With `COc1cccc(-c2nnc3sc(-c4ccc(Cl)cc4)nn23)c1`, the growth inhibition was -127% (inactive) and the condensed nuclei was found to be 8.69%. Also, the growth inhibition under setting [1] stood at -46.5%.
Regarding `Cc1ccc(-c2nnc(-c3cccc(Br)c3)o2)cc1`, the growth inhibition was 20.1% (inactive) and the condensed nuclei turned out to be 0%. The growth inhibition under setting [1] was -5.25%.
For the molecule `CCN(CC)S(=O)(=O)c1cccc2c(N(C)C)cccc12`, the growth inhibition is -83.5% (inactive) and the condensed nuclei worked out at 4.17%. Besides, the growth inhibition under setting [1] is -46.3%.
Turning to `COc1ccc(C2CC(=O)c3sc(N)nc3C2)cc1` (configuration not stated), the growth inhibition is 57.6% (inactive) and the condensed nuclei was found to be 1.99%. The growth inhibition under setting [1] worked out at 22.2%.
Turning to `COc1cc2c(C(=O)N3CCN(c4ccccc4)CC3)c(C)oc2cc1Br`, the growth inhibition was -0.57% (inactive) and the condensed nuclei is 5.92%. Moreover, the growth inhibition under setting [1] is -11.3%.
The like results for `CC1(C)Cc2c(C#N)c(SCCOc3ccccc3)nc(N3CCOCC3)c2CO1` were, in that order, -23.3% (inactive), 0.88% and -59.6%.
Take `CCN(CC)CCOC(=O)c1c(C)n(C)c2ccc(OC)cc12`: the growth inhibition was -57.1% (inactive) and the condensed nuclei was 3.82%. Moreover, under setting [1], the growth inhibition stood at -23%.
The matching figures for `CC1CCN(c2oc(-c3ccccc3Cl)nc2C#N)CC1`: 39.9% (inactive), 4.72% and -1.14%.
As to `CCCCC(CCC(=O)Nc1ccc(C(=O)OC)cc1)C(=O)O` (configuration not stated), the growth inhibition is 37.5% (inactive) and the condensed nuclei is 1.33%. Also, the growth inhibition under setting [1] was -7.18%.
Regarding `CCO/C(C)=N/n1c2nc3ccccc3nc2c2c(=O)n(Cc3ccccc3Cl)c(C)nc21`, the growth inhibition is -20.7% (inactive) and the condensed nuclei was 2.79%. The growth inhibition under setting [1] was -31%.
Take `COC(=O)C1C(=O)CC(C)(O)C(C(=O)OC)C1c1ccccc1F` (configuration not stated): the growth inhibition is 19% (inactive) and the condensed nuclei stood at 2.72%. Moreover, the growth inhibition under setting [1] is -32.9%.
With `Fc1ccc2[nH]c3c(N4CCN(Cc5ccc6c(c5)OCO6)CC4)ncnc3c2c1`, the growth inhibition is 92% (active) and the condensed nuclei was determined as 24.5%. Moreover, the growth inhibition under setting [1] worked out at 96.7%.
Turning to `CN(C)CC(O)COc1cccc(OCC(O)CN(C)C)c1` (configuration not stated), the growth inhibition was -49% (inactive) and the condensed nuclei is 5.18%. In addition, the growth inhibition under setting [1] is -41%.
With `COC(=O)C(NC(C)=O)(Nc1ccc(Br)cn1)C(F)(F)F` (configuration not stated), the growth inhibition was -46.6% (inactive) and the condensed nuclei came to 2.33%. Also, the growth inhibition under setting [1] was -39%.
As to `CCCCSc1nc(N)c(C#N)c(-c2cccs2)c1C#N`, the growth inhibition is 95.4% (active) and the condensed nuclei worked out at 41.7%. The growth inhibition under setting [1] was 86.1%.
For the molecule `CC1(C)Cc2c(C#N)c(SCc3nc4ccccc4[nH]3)nc(N3CCOCC3)c2CO1`, the growth inhibition is 90.8% (active) and the condensed nuclei was 5.26%. Under setting [1], the growth inhibition came to 83.4%.
Turning to `Cn1cc(Br)cc2nc(C(F)(F)F)nc1-2`, the growth inhibition was 1.5% (inactive) and the condensed nuclei came out at 22.8%. In addition, the growth inhibition under setting [1] was 19.5%.
Turning to `COC(=O)c1ccc(-c2sc3nc(N4CCOCC4)c4c(c3c2N)CCCC4)o1`, the growth inhibition was 89.6% (inactive) and the condensed nuclei is 55.6%. Under setting [1], the growth inhibition is 82.9%.
With `CCOC(=O)c1c(SC)nc(SC)c2c1CCC2`, the growth inhibition is -36.8% (inactive) and the condensed nuclei was 3.12%. Besides, the growth inhibition under setting [1] was -48%.
On to `Clc1cccc(-c2nn3c(-c4cccc(Cl)c4)nnc3s2)c1`, for which the growth inhibition is -66.5% (inactive) and the condensed nuclei was found to be 7.77%. Under setting [1], the growth inhibition is -37.2%.
For `CN(C)CC(O)COc1ccc(-c2ccc(C#N)cc2)cc1` (configuration not stated), the growth inhibition was 90.2% (active) and the condensed nuclei was 7.89%. In addition, the growth inhibition under setting [1] worked out at 86%.
Take `O=C1[C@@H]2[C@H](C(=O)N1n1cnnc1)[C@H]1C=C[C@@H]2C1`: the growth inhibition is -36.7% (inactive) and the condensed nuclei came to 7.85%. Besides, the growth inhibition under setting [1] is 4.74%.
With `COC(=O)C(NC(=O)c1ccccc1)(Nc1nccs1)C(F)(F)F` (configuration not stated), the growth inhibition is 60.8% (inactive) and the condensed nuclei came to 9.01%. For the same molecule, the growth inhibition under setting [1] is 20.8%.
The matching figures for `Cc1ccc(N2C(=O)[C@@H]3[C@H](C2=O)C2CCCN2[C@@H]3C(=O)c2ccccc2)cc1` (some centres not stated): 61.8% (inactive), 4.55% and 9.87%.
In the case of `Cc1cc(C)nc(N(C#N)CC(=O)N(c2ccccc2)C(C)C)n1`, the growth inhibition is -23.3% (inactive) and the condensed nuclei was 7.69%. Further, the growth inhibition under setting [1] came to -17.6%.
Turning to `COc1ccc2[nH]c(C)c(C(=O)CN3CCc4cc(OC)c(OC)cc4C3)c2c1`, the growth inhibition was -33.9% (inactive) and the condensed nuclei came to 2.58%. Under setting [1], the growth inhibition amounted to -14.6%.
The like results for `Cc1ccc2[nH]c3c(N4CCN(Cc5ccccc5)CC4)ncnc3c2c1` were, in that order, 50.9% (inactive), 2.3% and 7.07%.
As to `CCCSc1nc(C)c(CC(=O)O)c(=O)[nH]1`, the growth inhibition is -32.6% (inactive) and the condensed nuclei was 3.23%. In addition, the growth inhibition under setting [1] is -21%.
Consider `COc1ccccc1C(=O)N1CCCC1(C#N)c1ccccc1` (configuration not stated), for which the growth inhibition is -76.6% (inactive) and the condensed nuclei stood at 2.93%. Besides, the growth inhibition under setting [1] turned out to be -54.8%.
Take `C=CCNc1nc(C2(C)CC3(CC(C)(C)OC3=O)C(=O)O2)cs1` (configuration not stated): the growth inhibition is -18.2% (inactive) and the condensed nuclei amounted to 1.83%. In addition, the growth inhibition under setting [1] was -56.2%.
As to `Fc1ccc2[nH]c3c(N4CCN(C5CCCCC5)CC4)ncnc3c2c1`, the growth inhibition is 86.8% (inactive) and the condensed nuclei came out at 43.8%. Also, the growth inhibition under setting [1] was 96.8%.
As to `CC(C)CCNc1nc2c(cc1C#N)COC(C)(C)C2`, the growth inhibition was 12.7% (inactive) and the condensed nuclei is 1.81%. In addition, under setting [1], the growth inhibition was determined as 2.37%.
With `Oc1ccccc1-c1nc(NCCN2CCOCC2)c2ccccc2n1`, the growth inhibition is 30.6% (inactive) and the condensed nuclei amounted to 18.9%. In addition, the growth inhibition under setting [1] stood at 94%.
In the case of `CCOC(=O)C(Oc1ccc(=O)[nH]n1)C(C)=O` (configuration not stated), the growth inhibition was -6.93% (inactive) and the condensed nuclei worked out at 3.6%. Under setting [1], the growth inhibition is -59.3%.
`O=C1c2ccccc2C(=O)C1c1ccc2ccccc2n1`: the growth inhibition is 18.9% (inactive) and the condensed nuclei amounted to 4.03%. For the same molecule, the growth inhibition under setting [1] is 7.1%.
